High-throughput results deposited in PubChem by National Center for Advancing Translational Sciences (NCATS).
Hits are enriched below; roughly 21% of the tested compounds scored in any of these assays.
Shiga inhibitor = A qHTS for Small Molecule Inhibitors of Shiga Toxin. Vero cells, Shiga toxin protein synthesis inhibition reporter. AID 2315, 2010. inhibition, % at 38.7 µM. hit rate 9.2% among 290,000; in the data active = inhibition mostly above about 28%, no sharp cut-off; inactive = mostly below about 43%; also: 0% is about no effect
Pf growth 96h = Primary qHTS for delayed death inhibitors of the malarial parasite plastid, 96 hour incubation; P. falciparum luciferase reporter growth, 96 h; Potency, µM (series often up to 28.7 µM), without a hit: at the highest dose activity change, negative = inhibition, usual class: inhibitors; hit rate 6.9% among 320,000; AID 504834, 2011; also: potency is read from the fitted curve at half-maximal effect; % is scaled to controls: 0 for no effect and ±100 for the full control effect
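Two-generation exposure (96 h) targets delayed-death phenotype. Reporter parasites carrying integrated firefly luciferase, in red cells at 2% hematocrit and 0.05% parasitemia final, kept at 37 C, 5% CO2; luminescence loss indicates inhibition.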
Pf growth 48h = Primary qHTS for delayed death inhibitors of the malarial parasite plastid, 48 hour incubation. P. falciparum luciferase growth in erythrocytes, 48 h. Potency, µM (series often up to 28.7 µM), for inactives: at the top dose activity change, negative = inhibition, usual class: inhibitors. hit rate 5.9% among 310,000; also: potency is read from the fitted curve at half-maximal effect; % is scaled to controls: 0 for no effect and ±100 for the full control effect
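Growth was read as firefly luciferase luminescence after a 48 h, 37 C, 5% CO2 exposure of compounds to reporter-bearing P. falciparum cultures (0.1% parasitemia, 2% hematocrit final) in Albumax-supplemented RPMI 1640.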
Sm TGR inh = qHTS Assay for the Inhibitors of Schistosoma Mansoni Peroxiredoxins; purified TGR, DTNB reduction, TNB absorbance 405 nm; Potency, µM (series often up to 114 µM), inactives show at the top dose activity change, negative = inhibition, usual class: inhibitors; hit rate 3% among 360,000; Schistosoma mansoni thioredoxin glutathione reductase (TGR), Q962Y6; AID 485364, 2010; also: potency is read from the fitted curve at half-maximal effect; % is scaled to controls: 0 for no effect and ±100 for the full control effect; nearly all actives have a fitted effect of over 60% in size
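First, TGR (20 nM dispensed) and NADPH were mixed with compound. Second, a 15 min room-temperature incubation followed. Third, further NADPH and then DTNB were added to start the reaction. Finally, TNB absorbance was monitored kinetically.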
CHX counter = Cycloheximide Counterscreen for Small Molecule Inhibitors of Shiga Toxin; cell reporter, cycloheximide protein synthesis inhibition counterscreen; max response, %; hit rate 12% among 300,000; AID 2314, 2010; in the data active = max response mostly above about 13%, no sharp cut-off; inactive = mostly below about 14%; also: read at 38.3 µM for the half of the compounds with a filed dose; 0% is about no effect
NS1 inh = qHTS Assay for Inhibitors of Influenza NS1 Protein Function | Potency, µM (highest dose often 46.1 µM), for the others: top-dose activity, positive = more growth | hit rate 0.4% among 270,000; calls by dose curve; also: potency is read from the fitted curve at half-maximal effect; actives are rising curves; nearly all actives have a fitted effect of over 50% in size
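Read-out: OD600 growth recovery of NS1-expressing budding yeast. Cells grown overnight at 30C in -URA glucose medium, washed, resuspended and diluted 1:100 in 2% galactose assay medium, pH 6.0. Same strain lacking NS1 served as positive control.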
Numbers without * were called inactive; [ ] = another dose, or the depositor's remark. Unless noted, calls follow the shape of the dose curve; as a rule, active = well fitted curve in the direction sought with a large enough effect; inconclusive = small, poorly fitted or top-dose-only effect, or another doubt; inactive = no such curve, though single readings can be large; an effect the other way counts as inactive or inconclusive.

Cc1ccc(NC(=O)c2cc(NC(=O)c3ccco3)ccc2N2CCCCC2)cc1 was read as Shiga inhibitor 10, Pf growth 96h -29%, Pf growth 48h 6.6µM*, Sm TGR inh -3%, CHX counter -1 and NS1 inh -5%.
Cc1ccc(OCc2ccc(C(=O)O)o2)cc1C was read as Shiga inhibitor 69*, Pf growth 96h inconclusive, Pf growth 48h 138%, Sm TGR inh 0%, CHX counter 71* and NS1 inh 0%.
For COc1ccc(Cl)cc1NC(=O)C1CCCN(c2ncnc3c2nc2n3CCCCC2)C1 (centres undefined) the results were Shiga inhibitor -12, Pf growth 96h inconclusive, Pf growth 48h inconclusive, Sm TGR inh -8%, CHX counter -1 and NS1 inh 4%.
C(=N/Nc1ccccn1)/c1cccnc1 was read as NS1 inh -9%.
Screening CCOCCCn1c(=N)c(S(=O)(=O)c2ccc(C)cc2)cc2c(=O)n3cccc(C)c3nc21 returned Sm TGR inh 0%.
O=C(Nc1cccc(S(=O)(=O)C(F)F)c1)c1ccc(Cl)c(S(=O)(=O)N2CCOCC2)c1 was read as Shiga inhibitor -9, Pf growth 48h 9.3µM*, Sm TGR inh -6%, CHX counter 10 and NS1 inh 20%.
CN1C(=O)S/C(=C\c2ccc(-n3cncn3)cc2)C1=O was read as Shiga inhibitor 10, Pf growth 96h -16%, Pf growth 48h 0%, Sm TGR inh -7%, CHX counter 9 and NS1 inh -5%.
O=C(CSc1nc2c(c(=O)[nH]1)CCC2)Nc1cccc(Cl)c1 was read as Shiga inhibitor -1, Pf growth 96h -14%, Pf growth 48h -8%, Sm TGR inh -22%, CHX counter -2 and NS1 inh -3%.
Cc1ccc(CNC(=O)c2cc3c(=O)n(Cc4cccnc4)ccc3nc2C)cc1 was read as Sm TGR inh 0%.
COc1ccc(C(CNC(=O)c2oc3c(Cl)cccc3c2C)N2CCCC2)cc1 (centres undefined) was read as Pf growth 96h 10µM*, Pf growth 48h inconclusive and Sm TGR inh 0%.
Screening Cc1cc(Oc2cnn(C(C)(C)C)c(=O)c2Cl)cc(C(C)C)c1 returned Shiga inhibitor 21, Pf growth 96h 8.3µM*, Pf growth 48h 12µM*, Sm TGR inh 2%, CHX counter 2 and NS1 inh inconclusive.
`O=C1c2ccccc2C(=O)N1CCCc1nc(-c2ccccn2)no1` gave Shiga inhibitor 84*, Pf growth 48h 39%, Sm TGR inh 6%, CHX counter 23* and NS1 inh inconclusive.
`CC(NC(=O)c1ccc(NC(=O)CC2SC(N3CCCC3)=NC2=O)cc1)c1ccc(S(N)(=O)=O)cc1` (centres undefined) gave Pf growth 96h -23%, Pf growth 48h -26% and Sm TGR inh 2%.
For COc1cccc(CN(C)C(=O)CCN(c2ccccc2)S(=O)(=O)c2ccc(C)cc2)c1OC the results were Pf growth 96h inconclusive, Pf growth 48h inconclusive and Sm TGR inh -1%.
For CN(CC(=O)Nc1ccc(Cl)c(C(F)(F)F)c1)C(=O)c1cc(-c2ccncc2)nc2ccccc12 the results were Pf growth 96h inconclusive, Pf growth 48h 13µM* and Sm TGR inh 12%.
`O=[N+]([O-])c1ccccc1-c1cc(-c2ccccc2O)n[nH]1` gave Shiga inhibitor 69*, Pf growth 96h 100%, Pf growth 48h 209%, Sm TGR inh -9%, CHX counter 75* and NS1 inh -50%.
Screening O=[N+]([O-])c1cc(/C=N\Nc2ccccn2)ccc1Cl returned Shiga inhibitor 14, Pf growth 96h 7.4µM*, Pf growth 48h 24%, Sm TGR inh -6%, CHX counter 11 and NS1 inh -13%.
Screening COc1ccc(/C=N/NC(=O)c2nn(-c3ccc(Cl)cc3)c(=O)c3c(N)scc23)cc1 returned Shiga inhibitor -2, Pf growth 96h 8.3µM*, Sm TGR inh -24%, CHX counter -4 and NS1 inh 26%.
CSc1ncccc1C(=O)OCC(=O)NC1CC1 was read as Pf growth 96h 16%, Pf growth 48h 7% and Sm TGR inh 8%.
`O=C(O)c1ccc(NC2=C(N3CCOCC3)C(=O)c3ccccc3C2=O)cc1` gave Shiga inhibitor 15, Pf growth 96h -5%, Pf growth 48h -12%, Sm TGR inh inconclusive, CHX counter -1 and NS1 inh 8%.
For COc1cccc(CNC(=O)CN2C(=O)NC(c3ccccc3)(c3ccccc3)C2=O)c1 the results were Pf growth 96h -17%, Pf growth 48h -21% and Sm TGR inh 3%.
Screening CCCC[C@H]1CCCO[C@@](C(=O)NCc2cc(C)n(C)n2)(C(F)(F)F)C1 returned Shiga inhibitor -4 and CHX counter 10.
Screening CCCOc1ccc(CN(C)c2ncnc(N)n2)cc1 returned Shiga inhibitor 10, Pf growth 96h 123%, Pf growth 48h 25%, Sm TGR inh 1%, CHX counter -1 and NS1 inh -4%.
Screening Cc1cc(C)n(C(=O)c2ccc(C)c(Br)c2)n1 returned Shiga inhibitor 14, Pf growth 96h 32%, Pf growth 48h 1%, Sm TGR inh 2%, CHX counter -1 and NS1 inh 1%.
`COc1ccc(C2C(C#N)=C(N)N(c3cccnc3)C3=C2C(=O)CC(C)(C)C3)cc1OC` (centres undefined) gave Shiga inhibitor 25, Pf growth 96h inconclusive, Pf growth 48h -25%, Sm TGR inh 45µM* and CHX counter 7.
COc1cc(NC(=O)c2nn(C)c3c2COc2ccccc2-3)cc(OC)c1OC was read as Sm TGR inh 32µM*.
For CC1(C)CC(NC(=O)c2ccc(Cl)c(S(=O)(=O)N(Cc3ccccc3)c3ccccc3)c2)CC(C)(C)N1 the results were Pf growth 96h 7.4µM*, Pf growth 48h 5.2µM* and Sm TGR inh -11%.
